Among all 310,000 compounds or so, about 14,000 (4.5%) showed an effect of 50% or more. The effect is printed as a negative number. The list comes from a sample in which strong results are over-represented; it also holds similar structures and randomly drawn compounds.
target: human ether-à-go-go-related gene (hERG) potassium channel (human, UniProt Q12809); assay: primary screen, population patch clamp on CHO cells stably expressing hERG; higher = less effect of the substance
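Note: peak tail current of the secondary pulse compared with the same well before compound.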

Sequence of human ether-à-go-go-related gene (hERG) potassium channel (Q12809 whole entry, looked up): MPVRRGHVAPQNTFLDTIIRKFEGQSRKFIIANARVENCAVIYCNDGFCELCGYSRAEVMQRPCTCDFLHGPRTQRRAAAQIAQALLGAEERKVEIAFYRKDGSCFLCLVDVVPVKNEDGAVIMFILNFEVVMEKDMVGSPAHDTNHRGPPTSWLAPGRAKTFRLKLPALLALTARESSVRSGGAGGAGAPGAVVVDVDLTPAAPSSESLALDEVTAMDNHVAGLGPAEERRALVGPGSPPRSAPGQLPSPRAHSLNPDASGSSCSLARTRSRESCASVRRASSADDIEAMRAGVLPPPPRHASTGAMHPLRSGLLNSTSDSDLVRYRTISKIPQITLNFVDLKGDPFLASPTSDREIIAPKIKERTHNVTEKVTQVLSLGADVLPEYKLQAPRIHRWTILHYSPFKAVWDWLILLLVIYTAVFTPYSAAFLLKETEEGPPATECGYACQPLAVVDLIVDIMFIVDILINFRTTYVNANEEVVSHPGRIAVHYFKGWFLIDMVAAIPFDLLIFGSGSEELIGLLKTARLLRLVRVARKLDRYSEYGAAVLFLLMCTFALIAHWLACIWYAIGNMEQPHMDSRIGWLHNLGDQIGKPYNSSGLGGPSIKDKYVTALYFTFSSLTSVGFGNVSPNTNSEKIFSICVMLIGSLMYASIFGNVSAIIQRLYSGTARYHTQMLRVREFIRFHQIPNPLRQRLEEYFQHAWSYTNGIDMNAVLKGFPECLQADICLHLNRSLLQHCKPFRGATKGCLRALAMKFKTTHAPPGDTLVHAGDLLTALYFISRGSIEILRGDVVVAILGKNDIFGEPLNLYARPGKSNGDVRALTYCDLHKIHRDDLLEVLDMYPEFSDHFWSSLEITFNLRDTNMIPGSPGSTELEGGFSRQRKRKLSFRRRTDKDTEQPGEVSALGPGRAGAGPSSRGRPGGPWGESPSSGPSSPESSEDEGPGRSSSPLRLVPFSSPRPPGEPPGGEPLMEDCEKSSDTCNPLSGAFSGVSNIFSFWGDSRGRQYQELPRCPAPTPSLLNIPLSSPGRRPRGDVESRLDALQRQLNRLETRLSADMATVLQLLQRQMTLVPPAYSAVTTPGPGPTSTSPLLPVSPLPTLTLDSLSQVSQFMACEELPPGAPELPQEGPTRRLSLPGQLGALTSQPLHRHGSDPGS

Point of comparison: COC(=O)[C@@H]1CCCN1C(=O)CCc1nnc(C2CCCCC2)o1, “hERG current change (%, negative = inhibition) at 10uM” value 6.94%. Against it:
- O=C1CCCCCN1Sc1ccccc1 — higher, 12%
- N#Cc1cccc(CN2CCC(=O)N([C@H](CO)c3ccccc3)CC2)c1 — lower, -4.9%
- CC(=O)N1c2ccc(S(=O)(=O)NCCc3ccc(S(N)(=O)=O)cc3)cc2CC1C (centres unmarked) — higher, 13%
- COc1ccc(/C=N/NC(=O)c2c(C)n(C)c3ccc(OC)cc23)c(OC)c1 — lower, -14.3%
- COCC(C)NC(=O)c1ccc2c(c1)S(=O)(=O)c1ccccc1C2=O (centres unmarked) — lower, 3.96%
- CCn1c(=S)ccc2ccc(OC)cc21 — lower, -0.453%
- CCOc1ccc(-c2c(C(=O)N/N=C(\C)c3cccs3)nnn2-c2nonc2N)cc1 — higher, 12.9%
- C#CCNC(=O)C1=C[C@H](c2cn(C(C)=O)c3ccccc23)[C@@H](CCCO)[C@H](OCC)O1 — lower, -36.9%
- CCO[C@@H]1OC(C(=O)NCc2ccccc2)=C[C@H](c2ccccc2)[C@H]1CCCO — lower, -18.7%
- CCO[C@H]1OC(C(=O)NCc2ccccc2)=C[C@@H](c2cn(C(C)=O)c3ccccc23)[C@@H]1CCCO — lower, -64.3%
- CCO[C@@H]1OC(C(=O)NCc2ccccc2)=C[C@H](c2cn(C(C)=O)c3ccccc23)[C@H]1CCCO — lower, -82.9%
- CCO[C@@H]1OC(C(N)=O)=C[C@H](c2cn(C(C)=O)c3ccccc23)[C@H]1CCCO — lower, 6.45%
- CCO[C@H]1OC(C(=O)NCc2ccccc2)=C[C@@H](c2ccccc2)[C@@H]1CCCO — lower, -19.6%
- CCOC(=O)CN/C=C(\C#N)c1ccccc1 — higher, 16.2%
- COc1cc(/C=C2\C(=O)ON=C2c2ccccc2)cc(Cl)c1O — lower, -49.9%
- CC(C)(C)OC(=O)CNC(=O)c1[nH]cnc1C(=O)Nc1ccc(CNC(=O)OC(C)(C)C)cc1 — lower, -0.221%
- CCCCC(=O)Nc1nc(C)c(-c2csc(Nc3cc(OC)ccc3OC)n2)s1 — lower, 5.95%
- Cc1nc(Nc2cccc(O)c2)c2c3c(sc2n1)CCC3 — lower, -1.85%
- O=C1CSC(c2ccc(F)cc2)N1c1nc2ccccc2s1 (centres unmarked) — lower, -20.8%
- O/N=C/c1ccccc1OCc1ccc(Cl)cc1 — lower, 5.5%
- Cc1ccc(/C=C/C(=O)Nc2ccc([N+](=O)[O-])cc2)o1 — lower, -1.05%
- CCC(Oc1ccccc1)C(=O)N(Cc1ccccc1)c1ccccn1 (centres unmarked) — lower, -6.96%
- O=C(CNCc1ccccn1)Nc1cc(C(F)(F)F)ccc1N1CCOCC1.O=C(O)C(=O)O — lower, -57.5%
- Cc1nc2ccccc2nc1OCC(=O)Nc1cc(C(F)(F)F)ccc1N1CCOCC1 — lower, 0.222%
- O=C(Nc1cc(C(F)(F)F)ccc1N1CCOCC1)c1cnccn1 — lower, -2.15%
- O=C(Nc1cc(C(F)(F)F)ccc1N1CCOCC1)c1ccccc1 — higher, 12.6%
- O=C(CNCc1cccnc1)Nc1cc(C(F)(F)F)ccc1N1CCOCC1.O=C(O)C(=O)O — lower, -67%
- O=C(Nc1cc(C(F)(F)F)ccc1N1CCOCC1)c1cccnc1 — lower, -42.3%
- O=C(O)CSc1c2c(nc3cc(C(=O)NCCN4CCOCC4)ccc13)CCC2 — lower, -6.18%
- CC(C)(C)c1ccc(/C=N/NC(=O)C[n+]2ccccc2)cc1.[Cl-] — higher, 26%
- Cc1ccc(NC(=O)C2(C)Cc3ccccc3C(=O)O2)cc1 (centres unmarked) — lower, -5.03%
- CCCCNS(=O)(=O)c1ccc2nc(-c3cccs3)cc(C(=O)NCC(OC)OC)c2c1 — higher, 9.85%
- Cc1c(C(=O)N2CCCCC2)c(S(=O)(=O)Nc2cccc(Br)c2)c(C)n1C — lower, -4.02%
- O=C(CCc1nnc(CCCCc2ccccc2)o1)N1CCCCC1CCO (centres unmarked) — lower, -1.73%
- O=C(CCc1nnc(C2CCCCC2)o1)N1CCCCC1CCn1cccn1 (centres unmarked) — lower, 3.65%
- O=C(CCc1nnc(CCc2ccccc2)o1)N1CCCCC1CCn1cccn1 (centres unmarked) — lower, -51.1%
- O=C(CCc1nnc(C2CCCCC2)o1)N1CCN(C2CCCCC2)CC1 — higher, 10.4%
- CCC1CCCCN1C(=O)CCc1nnc(C2CCCCC2)o1 (centres unmarked) — lower, -55%
- O=C(Cc1cccs1)N/N=C/C(Br)=C/c1ccccc1 — higher, 10.1%
- CCOc1ccc(OCCCC(=O)Nc2nc3ccccc3[nH]2)cc1 — higher, 12%
- CC1CCCN(C(=O)CSc2nnc(-c3ccncc3)n2C)C1 (centres unmarked) — higher, 45.9%
- C/C=C\C=C\C(=O)Nc1cccc(C2=NOC3(C2)C[C@@H](C(N)=O)N(C(=O)C(c2ccccc2)c2ccccc2)C3)c1 (some centres unmarked) — lower, 0.545%
- Cc1ccc(C=Nc2ccc(N(C)C)cc2)o1 — lower, -0.267%
- CCOC(=O)c1ccc(NC(=O)c2ccc3c(c2)C(=O)N(CC2CCCO2)C3=O)cc1 (centres unmarked) — lower, -1.87%
- COc1ccccc1OCC(=O)NCCS(=O)(=O)N1CCN(c2ccccc2)CC1 — lower, -44.4%
- COc1ccccc1OCC(=O)NCCS(=O)(=O)N1CCN(c2ccc(F)cc2)CC1 — lower, -60.8%
- COc1ccc(OCC(=O)NCCS(=O)(=O)N2CCN(c3ccc(F)cc3)CC2)cc1 — lower, -8.69%
- Cc1ccccc1OCC(=O)NCCS(=O)(=O)N1CCN(c2ccc(F)cc2)CC1 — lower, -66.6%
- COc1ccc(N2CCN(S(=O)(=O)CCNC(=O)COc3ccccc3OC)CC2)cc1 — lower, -1.02%
- COc1ccc(N2CCN(S(=O)(=O)CCNC(=O)COc3ccccc3C)CC2)cc1 — lower, 1.17%
- CCOc1ccc(/C=C(\C#N)C(=O)c2c(C)[nH]c3ccccc23)cc1OC — lower, -4.5%
- CC1Cc2ccccc2N1CC(=O)Nc1ccc(S(N)(=O)=O)cc1 (centres unmarked) — lower, -6.21%

Source: PMC4336329 (PLoS ONE, 2015)
